According to PubChem BioAssay (NCATS):
Inconclusive results are not listed. Calls of active or inactive are those of the source. Unless noted, calls follow the shape of the dose curve; as a rule, active = well fitted curve in the direction sought with a large enough effect; inconclusive = small, poorly fitted or top-dose-only effect, or another doubt; inactive = no such curve, though single readings can be large; an effect the other way counts as inactive or inconclusive.

What was measured:
[1] = biological target: Lysosomal acid glucosylceramidase (Homo sapiens) (UniProt P04062); test: Glucocerebrosidase-p2 (AID 348; in the data active = potency below about 10 µM; also: potency is read from the fitted curve at half-maximal effect); settings: purified GBA, blue fluorogenic substrate, 40 min
Lysosomal acid glucosylceramidase (Homo sapiens), sequence (P04062 whole entry, looked up): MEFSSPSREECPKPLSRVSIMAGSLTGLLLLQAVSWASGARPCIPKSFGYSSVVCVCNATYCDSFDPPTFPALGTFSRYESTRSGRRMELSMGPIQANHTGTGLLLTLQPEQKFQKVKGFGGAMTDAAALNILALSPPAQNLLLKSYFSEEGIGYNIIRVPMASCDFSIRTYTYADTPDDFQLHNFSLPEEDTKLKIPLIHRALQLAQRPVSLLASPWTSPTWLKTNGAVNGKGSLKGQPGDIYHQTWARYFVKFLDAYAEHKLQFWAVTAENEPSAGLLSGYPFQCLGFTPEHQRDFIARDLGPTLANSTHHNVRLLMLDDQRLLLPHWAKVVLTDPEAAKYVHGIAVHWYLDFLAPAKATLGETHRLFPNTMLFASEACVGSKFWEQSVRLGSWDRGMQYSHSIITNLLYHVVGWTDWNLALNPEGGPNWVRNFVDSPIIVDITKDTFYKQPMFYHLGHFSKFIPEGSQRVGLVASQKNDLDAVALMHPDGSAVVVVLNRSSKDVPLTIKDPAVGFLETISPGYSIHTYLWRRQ
Summary of the method: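 Normal human glucocerebrosidase (0.2 nM) with blue fluorogenic substrate (80 uM final) in citrate/phosphate pH 5.9 with 10mM sodium taurocholate, 0.01% tween-20; 40 min RT, NaOH/glycine stop; fluorescence Ex 365/Em 440; AC50 from a titration from 0.6 nM upwards.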

[2] = AP1 Signaling Pathway (AID 357; active = well fitted curve in either direction with a large enough effect, not every such curve was filed as active;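 also: ME-180 reporter cells stimulated with EGF at its EC50 level; % is scaled to controls: 0 for no effect and ±100 for the full control effect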); settings: ME-180 AP-1-bla reporter, EGF-induced, beta-lactamase ratio, 5 h; at 7.69 µM (top of the series) unless noted
Summary of the method: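 Cells are seeded overnight, exposed to compound titrations and an EC50 level of EGF for 5 hours at 37 °C, then loaded with CCF4 dye for 2.5 hours. Beta-lactamase activity under the AP-1 element is read as a blue/green ratio.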

[3] = biological target: Cytochrome P450 1A2 (Homo sapiens) (UniProt P05177); test: p450-cyp1a2 (AID 410; calls by dose curve; also: potency is read from the fitted curve at half-maximal effect); settings: recombinant CYP1A2, luciferin-ME demethylation, luminescence; series mostly up to 57 µM
Cytochrome P450 1A2 (Homo sapiens), sequence (P05177 whole entry, looked up): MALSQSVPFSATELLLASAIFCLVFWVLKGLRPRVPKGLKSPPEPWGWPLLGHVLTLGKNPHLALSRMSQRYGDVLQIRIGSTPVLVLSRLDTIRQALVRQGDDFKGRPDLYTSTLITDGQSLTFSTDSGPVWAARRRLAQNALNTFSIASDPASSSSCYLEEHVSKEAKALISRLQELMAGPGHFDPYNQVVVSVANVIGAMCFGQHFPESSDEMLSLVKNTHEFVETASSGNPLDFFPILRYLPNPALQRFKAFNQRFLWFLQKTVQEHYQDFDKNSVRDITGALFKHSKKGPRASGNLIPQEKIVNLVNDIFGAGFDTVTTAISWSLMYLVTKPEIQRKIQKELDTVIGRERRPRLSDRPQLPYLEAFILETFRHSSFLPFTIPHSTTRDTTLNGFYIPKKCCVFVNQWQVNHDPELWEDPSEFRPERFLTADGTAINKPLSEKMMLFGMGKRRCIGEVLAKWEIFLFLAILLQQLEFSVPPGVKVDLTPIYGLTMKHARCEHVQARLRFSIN
Summary of the method: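 O-Demethylation of luciferin 6' methyl ether by human CYP1A2 is monitored as luciferase luminescence. Substrate sits at Km (100uM); enzyme is 20nM. Values are scaled to 57 uM furafylline as maximal inhibition.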

[4] = NFAT Signaling Pathway (AID 444; active = well fitted curve in either direction with a large enough effect, not every such curve was filed as active;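 also: carbachol stimulus at about its EC50 of 1 µM final; % is scaled to controls: 0 for no effect and ±100 for the full control effect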); settings: Jurkat NFAT-bla M1, carbachol, beta-lactamase ratio, 5 h; at 7.69 µM (top of the series) unless noted
Summary of the method: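 Jurkat cells carrying an NFAT-driven β-lactamase reporter and co-transfected muscarinic M1 receptor were treated with compound plus carbachol (1 uM final, an EC50 level) for 5 h at 37 °C. CCF4 loading followed for 1 h at RT; 460/530 nm ratio gave %activity.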

[5] = Stat Signaling Pathway (AID 446; active = well fitted curve in either direction with a large enough effect, not every such curve was filed as active;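 also: ME-180 cervical cancer cells given 40 pM IL-6 alongside compound; SIE-controlled beta-lactamase reporter measured as 460/530 nm FRET emission ratio; % is scaled to controls: 0 for no effect and ±100 for the full control effect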); settings: ME-180 SIE beta-lactamase reporter, IL-6 stimulated, 5 h; at 7.69 µM (top of the series) unless noted
Summary of the method: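 Emission at 460 and 530 nm (excitation 405 nm) reports SIE-controlled beta-lactamase in ME-180 cells. Cells received compound with 40 pM IL-6 for 5 hrs at 37 C; data scaled between 300 pM IL-6 and 125 nM JAK-inhibitor controls.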

[6] = biological target: Glucocorticoid receptor (Homo sapiens) (UniProt P04150); test: GR-EFC Redistribution (AID 451; calls by dose curve; also: potency is read from the fitted curve at half-maximal effect); settings: CHO-K1 GR-EFC translocation, beta-gal luminescence, 2 h
Glucocorticoid receptor (Homo sapiens), sequence (P04150 whole entry, looked up, the tested form may be a part): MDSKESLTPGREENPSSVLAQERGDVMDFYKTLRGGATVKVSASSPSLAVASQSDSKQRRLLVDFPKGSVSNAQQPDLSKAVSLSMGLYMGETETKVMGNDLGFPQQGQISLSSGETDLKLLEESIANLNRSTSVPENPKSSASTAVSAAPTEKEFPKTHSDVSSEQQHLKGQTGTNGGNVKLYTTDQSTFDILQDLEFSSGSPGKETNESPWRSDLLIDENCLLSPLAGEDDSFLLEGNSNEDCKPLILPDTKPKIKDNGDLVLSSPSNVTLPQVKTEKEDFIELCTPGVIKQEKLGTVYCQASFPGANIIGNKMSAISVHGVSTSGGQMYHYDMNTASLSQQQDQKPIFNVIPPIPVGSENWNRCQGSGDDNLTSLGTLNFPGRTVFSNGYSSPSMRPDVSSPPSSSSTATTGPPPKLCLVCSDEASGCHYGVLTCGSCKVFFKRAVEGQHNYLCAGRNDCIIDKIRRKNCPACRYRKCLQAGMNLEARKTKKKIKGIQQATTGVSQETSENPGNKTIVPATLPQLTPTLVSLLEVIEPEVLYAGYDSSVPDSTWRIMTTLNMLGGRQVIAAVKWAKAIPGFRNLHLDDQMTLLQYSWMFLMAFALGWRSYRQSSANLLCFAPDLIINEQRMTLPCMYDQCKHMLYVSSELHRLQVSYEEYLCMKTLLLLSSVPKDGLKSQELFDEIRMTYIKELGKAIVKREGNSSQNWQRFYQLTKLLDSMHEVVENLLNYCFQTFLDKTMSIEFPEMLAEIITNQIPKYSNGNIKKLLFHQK
Summary of the method: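 CHO-K1 cells stably expressing nuclear-localized β-gal enzyme acceptor and GR fused C-terminally to the enzyme donor fragment; ligand-driven nuclear translocation restores β-gal by complementation. Compounds titrated up to 46 uM final, 2 h at 37 °C; luminescence read.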

[7] = biological target: Mitogen-activated protein kinase 10 (Mus musculus) (UniProt Q61831); test: JNK3 AlphaScreen Assay (AID 530; active = well fitted curve in either direction with a large enough effect, not every such curve was filed as active;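 also: kinase came from lysate of stimulated human HepG2 cells; signal reports phosphorylation of biotinylated GST-cJun 1-79 at Ser73 with 10 µM ATP; % is scaled to controls: 0 for no effect and ±100 for the full control effect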); settings: JNK3 lysate, c-Jun phosphorylation; series mostly up to 57.1 µM
Summary of the method: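 Phosphorylation of biotinylated GST-cJun(1-79) at Ser73 is measured by AlphaScreen proximity luminescence. Enzyme is JNK3 in HepG2 lysates activated with interleukin-1beta and tumor necrosis factor alpha; ATP is 10 uM final.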

[8] = biological target: 3',5'-cyclic-AMP phosphodiesterase 4B (Homo sapiens) (UniProt Q07343); test: qHTS Assay for Inhibitors of PDE-IV (AID 607; active = well fitted activation curve with a large enough effect in the main read-out, with a control signal flat, not every such curve was filed as active; also: % of control where 0% means no effect); settings: HEK293 ACTOne CNG channel cells, membrane potential fluorescence; series mostly up to 22.9 µM
3',5'-cyclic-AMP phosphodiesterase 4B (Homo sapiens), sequence (Q07343 whole entry, looked up): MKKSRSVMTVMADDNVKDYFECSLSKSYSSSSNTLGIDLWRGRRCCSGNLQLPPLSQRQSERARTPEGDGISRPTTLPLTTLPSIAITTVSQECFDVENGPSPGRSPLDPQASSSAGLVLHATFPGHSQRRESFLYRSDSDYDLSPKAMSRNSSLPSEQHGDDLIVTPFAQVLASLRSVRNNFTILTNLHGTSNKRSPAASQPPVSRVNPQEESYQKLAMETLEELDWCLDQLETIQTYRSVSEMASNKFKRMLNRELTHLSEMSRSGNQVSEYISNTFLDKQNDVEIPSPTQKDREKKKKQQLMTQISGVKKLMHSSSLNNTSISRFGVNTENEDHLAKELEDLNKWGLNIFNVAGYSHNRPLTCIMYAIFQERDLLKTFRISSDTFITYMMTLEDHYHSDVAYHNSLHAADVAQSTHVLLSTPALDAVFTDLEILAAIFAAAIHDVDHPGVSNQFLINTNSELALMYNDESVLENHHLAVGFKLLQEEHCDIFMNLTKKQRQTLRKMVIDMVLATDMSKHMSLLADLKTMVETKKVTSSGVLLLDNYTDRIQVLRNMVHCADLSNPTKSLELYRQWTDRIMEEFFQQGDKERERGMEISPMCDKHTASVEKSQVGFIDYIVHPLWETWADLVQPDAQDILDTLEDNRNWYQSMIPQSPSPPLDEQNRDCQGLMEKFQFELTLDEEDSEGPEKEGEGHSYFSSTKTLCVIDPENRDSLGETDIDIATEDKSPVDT
Summary of the method: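 The readout is membrane depolarisation from a cAMP-sensing CNG channel, detected with a potential dye at ex 535/em 590. Cells were HEK293-derived (endogenous PDE-IV) at 1000 cells/well, titrated up to 22.9 uM final.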

[9] = biological target: Cytochrome P450 3A4 (Homo sapiens) (UniProt P08684); test: qHTS Assay for Activators of Cytochrome P450 3A4 (AID 885); settings: recombinant CYP3A4, Luciferin-PPXE luminescence, 60 min; series mostly up to 57.1 µM; also: nearly all actives have a fitted effect of over 65% in size; also: potency is read from the fitted curve at half-maximal effect
Cytochrome P450 3A4 (Homo sapiens), sequence (P08684 whole entry, looked up): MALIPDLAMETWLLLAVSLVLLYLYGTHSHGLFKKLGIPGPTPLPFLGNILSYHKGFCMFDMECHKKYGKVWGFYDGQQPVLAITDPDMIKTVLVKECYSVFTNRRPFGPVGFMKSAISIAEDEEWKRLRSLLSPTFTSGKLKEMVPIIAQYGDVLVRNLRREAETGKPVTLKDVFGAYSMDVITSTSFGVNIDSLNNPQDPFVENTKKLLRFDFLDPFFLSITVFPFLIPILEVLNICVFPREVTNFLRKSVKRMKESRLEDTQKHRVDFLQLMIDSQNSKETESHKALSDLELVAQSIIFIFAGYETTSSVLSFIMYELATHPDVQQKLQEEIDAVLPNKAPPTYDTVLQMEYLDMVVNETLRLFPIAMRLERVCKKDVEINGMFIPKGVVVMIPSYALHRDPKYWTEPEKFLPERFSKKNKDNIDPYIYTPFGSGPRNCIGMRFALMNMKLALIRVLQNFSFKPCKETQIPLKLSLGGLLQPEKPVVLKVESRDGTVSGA
Summary of the method: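 Activators are scored by enhanced luminescence from CYP3A4 conversion of luciferin-PPXE (25uM, equal to KM) to luciferin, after 60 min at RT with an NADPH-regenerating system.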

[10] = qHTS Assay for Identification of Small Molecule Agonists for Hypoxia Response Element Signaling Pathway (AID 914; active = well fitted activation curve with a large enough effect in the signal ratio, with a control signal flat, not every such curve was filed as active; the % refers to the signal ratio; also: % of control where 0% means no effect); settings: ME-180 (cervical carcinoma) HRE-bla reporter, beta-lactamase ratio, CoCl2, 17 h; activation: stronger effect = higher value
Summary of the method: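 Cells were plated overnight, pin-dosed with compound in a titration series, co-stimulated with EC50 CoCl2 and incubated 17 hours at 37 degrees Celsius. CCF4 substrate was then loaded, and AC50 values came from the 460nm/530nm ratio.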

[11] = qHTS Assay for Lipid Storage Modulators (AID 1519; calls by dose curve); settings: Drosophila S3 cells, BODIPY lipid droplet/cell ratio, laser cytometry, cells loaded with oleic acid; for activity change, negative = inhibition: at 57.5 µM (top of the series)
Summary of the method: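 Cells seeded at 5,000 per well were treated with compounds over a concentration series and loaded with oleic acid (400 uM, as added). Lipid droplet fluorescence (488 nm excitation, 500-530 nm channel) was read by laser-scanning cytometry and normalized to 20 uM Triacsin C.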

[12] = biological target: Dual specificity protein kinase CLK4 (Homo sapiens) (UniProt Q9HAZ1); test: qHTS Assay for Inhibitors of CDC-like Kinase 4 (Kinase-Glo Assay) (AID 1770); settings: recombinant Clk4, Kinase-Glo ATP depletion luminescence; series mostly up to 66.7 µM; also: % is scaled to controls: 0 for no effect and ±100 for the full control effect; nearly all actives have a fitted effect of over 65% in size
Dual specificity protein kinase CLK4 (Homo sapiens), sequence (Q9HAZ1 whole entry, looked up): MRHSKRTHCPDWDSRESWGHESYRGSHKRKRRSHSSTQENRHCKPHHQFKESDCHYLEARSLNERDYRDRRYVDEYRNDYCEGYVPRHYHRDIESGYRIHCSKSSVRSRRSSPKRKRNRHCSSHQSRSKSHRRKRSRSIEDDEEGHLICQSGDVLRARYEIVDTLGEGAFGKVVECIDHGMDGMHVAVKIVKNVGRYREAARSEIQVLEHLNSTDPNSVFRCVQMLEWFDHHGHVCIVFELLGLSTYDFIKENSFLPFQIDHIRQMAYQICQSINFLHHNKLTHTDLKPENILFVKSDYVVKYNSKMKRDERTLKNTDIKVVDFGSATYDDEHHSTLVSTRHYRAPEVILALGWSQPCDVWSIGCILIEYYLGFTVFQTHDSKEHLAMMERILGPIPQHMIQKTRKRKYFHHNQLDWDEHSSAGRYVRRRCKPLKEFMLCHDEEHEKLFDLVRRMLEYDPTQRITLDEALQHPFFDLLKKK
Summary of the method: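 Recombinant human Clk4 (25 nM) phosphorylated RS repeat peptide (100 uM) with 1 uM ATP in Tris pH 7.5/MgCl2/EGTA/DTT/Triton buffer for 4.5 h at room temperature. Residual ATP was quantified by Kinase-Glo luciferase luminescence.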

[13] = biological target: Dual specificity protein kinase CLK4 (Homo sapiens) (UniProt Q9HAZ1); test: qHTS Assay for Inhibitors of CDC-like Kinase 4 (ADP-Glo Assay) (AID 1771); settings: recombinant CLK4, ADP-Glo luminescence; series mostly up to 80 µM; also: % is scaled to controls: 0 for no effect and ±100 for the full control effect; nearly all actives have a fitted effect of over 70% in size
Summary of the method: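 Compounds are pin-transferred onto substrate mix (100 uM RS peptide, 1 uM ATP), then 25 nM Clk4 is added. After 1 hr at room temperature, ADP-Glo reagent runs 45 min, detection reagent 30 min, then luminescence is read.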

[14] = biological target: Dual specificity protein kinase CLK4 (Homo sapiens) (UniProt Q9HAZ1); test: qHTS Assay for Inhibitors of CDC-like Kinase 4 (ADP-FP Assay) (AID 1795); settings: Transcreener ADP fluorescence polarization; series mostly up to 50 µM; also: % is scaled to controls: 0 for no effect and ±100 for the full control effect; nearly all actives have a fitted effect of over 60% in size
Summary of the method: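 Recombinant human Clk4 (6.25 nM) phosphorylated RS repeat peptide (100 uM) with 1 uM ATP in Tris pH 7.5/MgCl2/EGTA/DTT/Triton buffer for one hour. ADP was quantified by Transcreener competitive fluorescence polarization against an ADP calibration curve.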

[15] = biological target: Ubiquitin carboxyl-terminal hydrolase 1 (Homo sapiens) (UniProt O94782); test: Inhibitors of USP1/UAF1: Pilot qHTS (AID 504865); settings: purified USP1/UAF1, Ub-rhodamine cleavage fluorescence; series mostly up to 54.9 µM;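 also: rhodamine fluorescence freed from ubiquitin-rhodamine substrate followed over time; top concentration of the series differs between compounds; % is scaled to controls: 0 for no effect and ±100 for the full control effect; nearly all actives have a fitted effect of over 35% in size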
Ubiquitin carboxyl-terminal hydrolase 1 (Homo sapiens), sequence (O94782 whole entry, looked up): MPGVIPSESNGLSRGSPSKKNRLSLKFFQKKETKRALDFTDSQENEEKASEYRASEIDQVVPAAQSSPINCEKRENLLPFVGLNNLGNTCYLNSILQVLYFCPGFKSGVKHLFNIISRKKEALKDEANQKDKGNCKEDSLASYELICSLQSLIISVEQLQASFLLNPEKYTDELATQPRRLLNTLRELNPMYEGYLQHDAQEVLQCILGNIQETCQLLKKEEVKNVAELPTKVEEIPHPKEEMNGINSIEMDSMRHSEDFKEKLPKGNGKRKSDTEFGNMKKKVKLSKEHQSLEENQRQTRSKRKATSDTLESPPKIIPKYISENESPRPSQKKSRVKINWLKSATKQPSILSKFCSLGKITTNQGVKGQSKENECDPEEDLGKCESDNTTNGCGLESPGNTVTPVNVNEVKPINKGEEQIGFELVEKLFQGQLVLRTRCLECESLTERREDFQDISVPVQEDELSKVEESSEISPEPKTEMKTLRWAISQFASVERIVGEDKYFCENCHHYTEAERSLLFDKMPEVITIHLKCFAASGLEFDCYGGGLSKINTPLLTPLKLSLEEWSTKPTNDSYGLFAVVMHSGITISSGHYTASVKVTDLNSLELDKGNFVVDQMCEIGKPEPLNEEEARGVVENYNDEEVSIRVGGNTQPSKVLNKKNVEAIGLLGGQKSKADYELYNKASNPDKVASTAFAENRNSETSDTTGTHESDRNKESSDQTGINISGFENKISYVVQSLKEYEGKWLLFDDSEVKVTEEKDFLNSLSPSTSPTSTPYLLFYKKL
Summary of the method: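 USP1/UAF1 complex (1nM) preincubated with compound 15 min at room temperature, then Ub-Rho substrate (150nM final) added. Fluorescence read kinetically at 480/540 nm, 6 reads every 60 seconds. Buffer: 50mM HEPES pH 7.8, 0.5mM EDTA, 0.1 mg/ml BSA, 1mM TCEP, 0.01% Tween-20.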

[16] = Primary qHTS for small molecule stabilizers of the endoplasmic reticulum resident proteome: Secreted ER Calcium Modulated Protein (SERCaMP) assay (AID 1508630); settings: SH-SY5Y GLuc-SERCaMP (Gaussia luciferase released on ER calcium loss) secretion, thapsigargin, luminescence; series mostly up to 38.4 µM; also: % is scaled to controls: 0 for no effect and ±100 for the full control effect
Summary of the method: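 The SH-SY5Y reporter protocol was run at 3 concentrations up to 38.3 uM (primary) or 11 concentrations (follow-up): 16 h compound, 100 nM thapsigargin for 4 h, then extracellular luciferase luminescence.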

[17] = biological target: Glucocorticoid receptor (Homo sapiens) (UniProt P04150); test: GR-GFP Redistribution (AID 450;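 active = compounds whose dose series gives a full or clear partial fitted curve of increased nuclear translocation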; also: potency is read from the fitted curve at half-maximal effect); settings: U2OS GR-GFP nuclear translocation, laser cytometry, 2 h
[18] = biological target: Cytochrome P450 3A4 (Homo sapiens) (UniProt P08684); test: qHTS Assay for Inhibitors and Substrates of Cytochrome P450 3A4 (AID 884); settings: recombinant CYP3A4, Luciferin-PPXE luminescence; series mostly up to 57.1 µM; also: nearly all actives have a fitted effect of over 50% in size; also: potency is read from the fitted curve at half-maximal effect
Summary of the method: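 Luminescent readout of luciferin produced by CYP3A4 (20 nM) dealkylation of Luciferin-PPXE, 25 uM (its KM). NADPH-driven reaction ran 60 min at RT after 10 min compound preincubation; data scaled to 57 uM ketoconazole as 100% inhibition.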

[19] = biological target: Cytochrome P450 2C19 (Homo sapiens) (UniProt P33261); test: qHTS Assay for Inhibitors and Substrates of Cytochrome P450 2C19 (AID 899); settings: recombinant CYP2C19, luciferin-H EGE luminescence; series mostly up to 57.1 µM; also: potency is read from the fitted curve at half-maximal effect; nearly all actives have a fitted effect of over 60% in size
Cytochrome P450 2C19 (Homo sapiens), sequence (P33261 whole entry, looked up): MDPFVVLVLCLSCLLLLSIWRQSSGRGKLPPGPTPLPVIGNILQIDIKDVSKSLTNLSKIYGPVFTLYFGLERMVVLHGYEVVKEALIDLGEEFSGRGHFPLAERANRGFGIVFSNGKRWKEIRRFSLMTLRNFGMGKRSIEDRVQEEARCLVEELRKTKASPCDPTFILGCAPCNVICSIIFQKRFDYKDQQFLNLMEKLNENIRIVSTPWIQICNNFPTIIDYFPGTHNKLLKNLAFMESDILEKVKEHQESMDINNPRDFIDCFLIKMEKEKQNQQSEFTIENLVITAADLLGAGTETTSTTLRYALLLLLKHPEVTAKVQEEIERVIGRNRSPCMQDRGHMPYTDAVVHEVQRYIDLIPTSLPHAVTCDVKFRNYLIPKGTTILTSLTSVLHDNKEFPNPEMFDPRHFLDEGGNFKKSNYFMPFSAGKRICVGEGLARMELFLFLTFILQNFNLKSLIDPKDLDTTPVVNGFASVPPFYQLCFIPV
Summary of the method: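 In 50mM KPO4, the reaction held 5nM enzyme and KM-level (10uM) Luciferin-H EGE; it ran 60 min at 37C after NADPH regeneration and a 10 min compound preincubation. Luminescence values were scaled to 57uM ketoconazole as complete inhibition.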

[20] = measured here: cell count channel max response
[21] = measured here: lipid channel max response

COCCn1c(=O)cnc2cnc(Oc3ccccc3)nc21
active: Potency [3] 15.8 µM
12%: max response [11, 20]
inactive: Potency [1] > 11.4 µM | activity change, negative = inhibition [2] -14.7% | activity change, negative = inhibition [4] -0.802% | activity, negative = inhibition [5] -13.1% | Potency [6] > 46 µM | outcome [7] | Potency [8] | Potency [9] | activation [10] 10.1% | activity change, negative = inhibition [11] 3.04% | Potency [12] | Potency [13] | Potency [14] | Potency [15] | Potency [16]
12.6%: max response [11, 21]

CN(C)Cc1ccccc1-c1nc(NCc2cccs2)c2ccccc2n1
active: Potency [3] 1 µM
inactive: Potency [1] > 11.4 µM | activity change, negative = inhibition [2] 25.7% | activity change, negative = inhibition [4] -24.9% | activity, negative = inhibition [5] 15.6% | Potency [6] > 46 µM | outcome [7] | Potency [9] | activity change, negative = inhibition [11] -0.128% | Potency [12] | Potency [13] | Potency [14] | Potency [15] | Potency [16]
16.9%: max response [11, 20]
15.9%: max response [11, 21]

Clc1ccccc1-c1cncnc1NCc1cccs1
active: Potency [3] 3.98 µM | Potency [18] 0.501 µM | Potency [19] 1.58 µM
21%: max response [11, 20]
inactive: Potency [1] > 11.4 µM | activity change, negative = inhibition [2] -10.1% | activity, negative = inhibition [5] -9.78% | Potency [17] > 46 µM | Potency [6] > 46 µM | outcome [7] | Potency [9] | activity change, negative = inhibition [11] 4.06% | Potency [12] | Potency [13] | Potency [14] | Potency [16]
23.3%: max response [11, 21]

O=c1c(-c2ccc(F)cc2)nc2cnc(N3CCNCC3)nc2n1Cc1ccc(F)cc1
7.95%: max response [11, 20]
9.79%: max response [11, 21]
inactive: Potency [1] > 11.4 µM | Potency [17] > 9.22 µM | Potency [6] > 46 µM | outcome [7] | Potency [8] | Potency [9] | activity change, negative = inhibition [11] 2.38% | Potency [12] | Potency [13] | Potency [14] | Potency [16]
active: activity change, negative = inhibition [2] 115% [activator] | Potency [3] 15.8 µM | activity change, negative = inhibition [4] 163% [activator] | Potency [18] 7.94 µM

Cn1c(=O)c(-c2cccc(C#N)c2)nc2cnc(Oc3ccccc3)nc21
inactive: Potency [1] > 11.4 µM | activity change, negative = inhibition [2] -13.9% | activity change, negative = inhibition [4] -0.708% | Potency [17] > 9.22 µM | Potency [6] > 46 µM | outcome [7] | Potency [8] | Potency [18] | activity change, negative = inhibition [11] -3.03% | Potency [12] | Potency [13] | Potency [14] | Potency [15] | Potency [16]
16.1%: max response [11, 20]
12.2%: max response [11, 21]
active: Potency [3] 1.58 µM | Potency [9] 3.16 µM
